Hit rate of the full screen: of about 39,000 compounds, about 1,500 (3.8%) were called active. Only a selection was taken, and actives are over-represented in it overall.
test system: HSkMC (human skeletal muscle cells); test: cytotoxicity call (relative viability < 0.9); conditions: 10 µM

Row | Structure (SMILES) | cytotoxicity call
1 | O=S(=O)(N1CCOCC1)N1CCCN(S(=O)(=O)N2CCOCC2)CC1 | inactive
2 | O=C(C[C@@H]1C[C@@H]2c3cc(NS(=O)(=O)c4ccc(F)cc4)ccc3O[C@@H]2[C@H](CO)O1)NCCN1CCCCC1 | inactive
3 | C=CC[C@H](CC(=O)N[C@@H](CO)Cc1ccccc1)C(=O)N[C@@H](COC(=O)[C@@H](CC=C)Cc1ccc(F)cc1)Cc1c[nH]c2ccccc12 | inactive
4 | C[C@@H]1CC[C@@]2(OC1)O[C@H]1C[C@H]3[C@H]4C[C@@H](O)[C@H]5C[C@@H](O[C@@H]6O[C@H](CO)[C@H](O[C@@H]7O[C@H](CO)[C@@H](O)[C@H](O[C@@H]8OC[C@@H](O)[C@H](O)[C@H]8O)[C@H]7O[C@@H]7O[C@H](CO)[C@@H](O[C@@H]8O[C@H](CO)[C@@H](O)[C@H](O)[C@H]8O)[C@H](O)[C@H]7O)[C@H](O)[C@H]6O)[C@H](O)C[C@]5(C)[C@@H]4CC[C@]3(C)[C@H]1[C@@H]2C | active
5 | C[C@@H]1CCCCO[C@@H](CN(C)Cc2ccncc2)[C@H](C)CN([C@@H](C)CO)C(=O)c2cc(NC(=O)CCC(F)(F)F)ccc2O1 | inactive
6 | COc1ccccc1CN(C)C[C@H]1OCc2ccccc2-c2c(n(C)c3ccccc23)C(=O)N([C@H](C)CO)C[C@@H]1C | inactive
7 | COc1ccc(S(=O)(=O)N(C)C[C@H]2OCCCC[C@H](C)Oc3ccc(NC(=O)C4CCCCC4)cc3C(=O)N([C@H](C)CO)C[C@@H]2C)cc1 | inactive
8 | C[C@@H]1CCCCO[C@H](CN(C)Cc2ccc(Cl)c(Cl)c2)[C@@H](C)CN([C@@H](C)CO)C(=O)c2cc(NS(=O)(=O)c3ccc(Cl)cc3)ccc2O1 | active
9 | CC=C(C)C(=O)OC1C(OC(C)=O)C2(CO)C(O)CC3(C)C(=CCC4C5(C)CCC(OC6OC(C(=O)O)C(OC7OC(CO)C(O)C(O)C7O)C(O)C6OC6OC(CO)C(O)C(O)C6O)C(C)(CO)C5CCC43C)C2CC1(C)C (stereo not given) | active
10 | C[C@@H]1CN([C@H](C)CO)C(=O)c2cccc(NC(=O)c3ccc(-c4nccs4)cc3)c2O[C@H]1CN(C)Cc1ccccc1 | inactive
11 | C[C@H](CO)N1C[C@H](C)[C@H](CN(C)S(=O)(=O)c2cccc(F)c2)Oc2ncc(C#CC3(O)CCCC3)cc2C1=O | inactive
12 | CC[C@@H]1COCCC(=O)N1 | inactive
13 | COc1ccc(NC(=O)N(C)C[C@H]2Oc3c(NC(=O)Nc4ccc(C(F)(F)F)cc4)cccc3C(=O)N([C@@H](C)CO)C[C@H]2C)cc1 | inactive
14 | C[C@H]1CN([C@@H](C)CO)C(=O)c2c(c3ccccc3n2C)-c2ccccc2CO[C@@H]1CN(C)Cc1ccccc1C(F)(F)F | active
15 | CC(=O)OCC(=O)C1(O)CCC2C3CCC4CC(O)CCC4(C)C3C(=O)CC21C (stereo not given) | inactive
16 | CO/N=C1\C[C@]2(C[C@@H]3C[C@@H](C/C=C(\C)C[C@@H](C)/C=C/C=C4\CO[C@@H]5[C@H](O)C(C)=C[C@@H](C(=O)O3)[C@]45O)O2)O[C@H](/C(C)=C/C(C)C)[C@H]1C | active
17 | CC1(C)CNCC(=O)NC1 | inactive
18 | C[C@@H]1CN([C@H](C)CO)S(=O)(=O)c2ccc(C#Cc3ccncc3)cc2O[C@@H]1CN(C)C(=O)C1CCOCC1 | inactive
19 | C[C@@H]1CN([C@@H](C)CO)C(=O)c2cccc(NC(=O)Nc3ccc(C(F)(F)F)cc3)c2O[C@@H]1CN(C)C(=O)NC1CCCCC1 | inactive
20 | CCCNC(=O)C[C@H]1CC[C@H]2[C@@H](COc3ccc(NC(=O)Nc4ccc(C#N)cc4)cc3C(=O)N2C)O1 | inactive
21 | C[C@@H]1CN([C@H](C)CO)C(=O)Cc2cc(NC(=O)CCN3CCOCC3)ccc2O[C@@H]1CN(C)Cc1ccccc1 | inactive
22 | C[C@H](CO)N1C[C@H](C)[C@@H](CN(C)Cc2ccc(Oc3ccccc3)cc2)Oc2ccc(NC(=O)Nc3ccc(C(F)(F)F)cc3)cc2CC1=O | active
23 | CCCNC(=O)Nc1ccc2c(c1)C(=O)N(C)C[C@@H](OC)[C@H](C)CN(Cc1ccc(-c3ccccn3)cc1)[C@H](C)CO2 | inactive
24 | O=C(C[C@@H]1CC[C@@H]2[C@H](COC[C@H](O)CN2S(=O)(=O)c2ccccc2)O1)NCc1ccncn1 | inactive
25 | C[C@@H]1CN([C@H](C)CO)C(=O)c2cc(C#Cc3ccccc3F)cnc2O[C@H]1CN(C)C(=O)c1ccc2c(c1)OCO2 | inactive
26 | C[C@@H]1CN([C@H](C)CO)C(=O)c2cc(NC(=O)Nc3ccc(C(F)(F)F)cc3)ccc2O[C@@H](C)CCCCO[C@H]1CN(C)Cc1ccc2c(c1)OCO2 | active
27 | COC(=O)c1c2oc(c1C(=O)OC)C(=O)N(C)Cc1cn(nn1)C[C@H](Cc1ccccc1)NC(=O)N[C@H](CO)CC2 | inactive
28 | C[C@H]1CN([C@@H](C)CO)C(=O)Cc2cc(NC(=O)Nc3cccc4ccccc34)ccc2O[C@H]1CN(C)C(=O)Nc1ccccc1 | inactive

Row | Structure (SMILES) | cytotoxicity call
29 | CN(C)CC(=O)N[C@@H]1CC[C@H](CC(=O)NCCN2CCCCC2)O[C@H]1CO | inactive
30 | O=C(CCCCCCC(=O)Nc1ccc([C@H]2O[C@@H](CN3CCCCCCC3)C[C@H](c3ccccc3)O2)cc1)NO | inactive
31 | COc1ccccc1-c1cnc2c(c1)C(=O)N([C@@H](C)CO)C[C@H](C)[C@H](CN(C)C(=O)c1cccnc1)O2 | inactive
32 | C[C@H]1CN([C@@H](C)CO)C(=O)c2c(c3ccccc3n2C)-c2ccccc2CO[C@@H]1CN(C)C(=O)Nc1cccc(Cl)c1Cl | active
33 | COC(=O)[C@@]12CCC(C)(C)C[C@@H]1[C@@H]1C(=O)C=C3[C@]4(C)C=C(C#N)C(=O)C(C)(C)[C@H]4CC[C@]3(C)[C@@]1(C)CC2 | active
34 | O=C(C[C@H]1CC[C@H](NS(=O)(=O)c2ccccc2)[C@H](CO)O1)NCc1ccncn1 | inactive
35 | CC1(C)[C@H](C(N)=O)CC[C@@]1(C)C(=O)O | inactive
36 | C[C@H]1CCCCO[C@@H](CN(C)C(=O)Nc2ccc(C(F)(F)F)cc2)[C@@H](C)CN([C@@H](C)CO)C(=O)c2cc(NS(C)(=O)=O)ccc2O1 | inactive
37 | CCOC(=O)N1CCN(C(=O)C2CCN(S(=O)(=O)N(CC)CC)CC2)CC1 | inactive
38 | C[C@@H]1CN([C@H](C)CO)C(=O)Cc2cc(NC(=O)Nc3ccccc3)ccc2O[C@H]1CN(C)Cc1ccc(C(F)(F)F)cc1 | active
39 | CO[C@@H](CN(C)S(=O)(=O)c1cccc(Cl)c1)[C@@H](C)CN([C@H](C)CO)S(=O)(=O)c1ccc(Cl)cc1 | inactive
40 | OCc1cccc(CO)n1 | inactive
41 | C[C@@H]1CCCCO[C@@H](CN(C)C(=O)Nc2ccc3c(c2)OCO3)[C@@H](C)CN([C@H](C)CO)C(=O)c2cc(NC(=O)NC3CCCCC3)ccc2O1 | inactive
42 | COc1ccc(S(=O)(=O)Nc2cccc3c2O[C@@H](CN(C)S(=O)(=O)c2ccccc2)[C@@H](C)CN([C@H](C)CO)C3=O)cc1 | inactive
43 | COc1ccc(S(=O)(=O)Nc2ccc3c(c2)C(=O)N([C@@H](C)CO)C[C@@H](C)[C@@H](CN(C)Cc2ccccc2)OCCCC[C@H](C)O3)cc1 | inactive
44 | CCN(CC)CCN(Cc1ccc(-c2ccc(C(F)(F)F)cc2)cc1)C(=O)Cn1c(SCc2ccc(F)cc2)nc(=O)c2c1CCC2 | active
45 | CO[C@H]1O[C@@H](COC(C)=O)[C@@H](OC(C)=O)C(C#N)(C#N)[C@@H]1OC(C)=O | inactive
46 | C[C@@H]1O[C@@H](O[C@H]2[C@H](O[C@H]3[C@H](O)[C@@H](C(=O)O)O[C@@H](O[C@H]4CC[C@]5(C)[C@H]6CC[C@]78OC[C@@]9(CCC(C)(C)C[C@@H]97)[C@H](O)C[C@@]8(C)[C@]6(C)CC[C@H]5C4(C)C)[C@@H]3OC3O[C@H](CO)[C@@H](O)[C@H](O)[C@H]3O)O[C@H](CO)[C@H](O)[C@@H]2O)[C@H](O)[C@H](O)[C@H]1O (stereo not given in full) | active
47 | C[C@@H]1CN([C@H](C)CO)C(=O)c2cccc(NC(=O)Nc3cccc4ccccc34)c2O[C@@H]1CN(C)C(=O)NC1CCCCC1 | inactive
48 | CCC1C=C2C(=O)OC(=O)C2CC2=C(C(=O)OC2=O)C(OC(C)=O)C1CC (stereo not given) | inactive
49 | C[C@@H]1CN([C@@H](C)CO)C(=O)c2cccc(NC(=O)Nc3ccc(F)cc3)c2O[C@@H]1CN(C)Cc1ccc(-c2ccccc2)cc1 | active
50 | C[C@@H]1CCCCO[C@H](CN(C)C(=O)NC2CCCCC2)[C@H](C)CN([C@H](C)CO)C(=O)c2cc(NC(=O)c3ccncc3)ccc2O1 | inactive
51 | C[C@@H]1CN([C@H](C)CO)C(=O)c2cc(NC(=O)Nc3ccc(F)cc3)ccc2O[C@@H](C)CCCCO[C@@H]1CN(C)C(=O)NC1CCCCC1 | inactive
52 | C[C@H]1CN([C@@H](C)CO)C(=O)c2cc(C#Cc3ccccn3)cnc2O[C@H]1CN(C)C(=O)CCN1CCCCC1 | inactive
53 | COc1ccc(C(=O)NCC(=O)O)cc1 | inactive
54 | COc1ccc(NC(=O)Nc2ccc3c(c2)CC(=O)N([C@@H](C)CO)C[C@@H](C)[C@H](CN(C)Cc2ccc(Oc4ccccc4)cc2)O3)cc1 | active
55 | CO[C@@H](C(=O)N(C)C[C@H]1OCc2ccccc2-c2c(n(C)c3ccccc23)C(=O)N([C@H](C)CO)C[C@@H]1C)c1ccccc1 | inactive

From the antibiotic and cytotoxicity screens of Wong et al. (2023)
